In all, about 320,000 compounds went through this assay and about 50 (0.02%) were called active. This is one part of a sample in which actives are shown more often than they occur.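 Rule for the calls: active = GFP response relative to DMSO above a set limit, near screen average plus 3 SD (cut at about 150% in these data); inconclusive = fewer than 70 cells counted for the yeast strain; inactive = the rest.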
Experiment: modulators of AGP1-GFP expression in yeast TOR pathway, primary screen, cell-based, multiplex flow cytometry, S. cerevisiae, MLPCN library (AID 2066);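 note: median GFP channel fluorescence of the gated AGP1 strain per well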
Details: 3 h, at 10 µM, active compounds read high, GFP as percent of DMSO wells

GFP response vs DMSO, inactive:
Nc1nc(NCc2ccccc2)n(-c2ccccc2)n1 99.9%
CCc1ccc(NC(=O)C(=O)NNC(=O)c2cccs2)cc1 107%
Cc1cc(C)nc(N2C(=O)CC(Cc3ccccc3)C2=O)n1 (centres undefined) 112%
O=C(O)CCCCOn1ccnc1 91.2%
CCC1(C)Cc2c(sc3nnn(CC(=O)Nc4ccc(Cl)cc4)c(=O)c23)CO1 (centres undefined) 98%
O=C(NCc1ccc(F)cc1)C1CCN(C(=O)Nc2ccc(F)cc2)CC1 96.4%
Cc1c(Cl)c([N+](=O)[O-])nn1Cc1ccc(C(=O)N/N=C\c2cc(Cl)ccc2O)o1 99.4%
Cn1cccc1C(=O)OCC(=O)c1ccc(Br)s1 100%
CCn1cc(C(=O)Nc2cc(C)ccc2C)c(=O)c2ccc(C)nc21 108%
Cc1ccc(Oc2cc(NC(=O)CCCn3nc(C)c([N+](=O)[O-])c3C)cc([N+](=O)[O-])c2)cc1 95.5%
CCOC(=O)C1C(=O)NCC1c1ccccc1 (centres undefined) 109%
CCOC(=O)N1CCC(NC(=O)CN2C(=O)COc3ccc(C(C)(C)C)cc32)CC1 88.7%
COc1ccc(C(C)(C)C)cc1NC(=O)CCN1C(=O)C2CCCCC2C1=O (centres undefined) 112%
CCC(C)n1c(-c2cc(OC)c(OC)c(OC)c2)nc2nc3ccccc3nc21 (centres undefined) 101%
CCN(CC)CCCNC(=O)c1c(O)c2cc(F)cc3c2n(c1=O)C(C)CC3 (centres undefined) 88.3%
COc1cccc(C(=O)Nc2cc3c(cc2Br)OCCCO3)c1 92%
O=C(O)c1cccc(S(=O)(=O)N2CC=C(c3ccccc3)CC2)c1 101%
Cc1ccc(NC(=O)CSc2nn3c(=O)c(C)nnc3s2)cc1Cl 93.9%
COc1ccccc1OCc1ccc(C(=O)NC(C)c2ccccc2)o1 (centres undefined) 95.8%
COc1ccc(S(=O)(=O)N(C)C[C@@H]2Oc3ccc(NS(=O)(=O)c4cn(C)cn4)cc3C(=O)N([C@@H](C)CO)C[C@@H]2C)cc1 91.3%
CN(C)C(CNC(=O)c1ccc(OCc2cn3ccccc3n2)cc1)c1ccco1 (centres undefined) 97.7%
O=C(CSc1cccc[n+]1[O-])NCCCc1ccccc1 101%
Cc1ccc(S(=O)(=O)c2nnn3c2nc(N2CCN(c4ccccn4)CC2)c2ccccc23)cc1 97.1%
Cc1cccc(CSc2nc3c(c(=O)n2C)SCC3)c1 91.2%
Cc1nn(Cc2ccccc2)c(C)c1C(=O)N1CCN(CC(=O)Nc2ccccc2Cl)CC1 99.8%
COC(c1ccccc1)(c1ccccc1)C(Oc1nc(C)cc(C)n1)C(=O)O (centres undefined) 98.3%
CCN1C(=O)N[C@@H](c2ccccc2)[C@H](C(C)=O)[C@H]1C 81.1%
CCC(C)(C)NC(=O)C(c1ccc(O)cc1)N(Cc1ccco1)C(=O)CCC(=O)Nc1ccccn1 (centres undefined) 100%
C=CCC(C(=O)c1ccccc1)[N+](C)(C)CC=C (centres undefined) 96.9%
